Screen size: about 220,000 compounds; about 1,100 (0.5%) were called active. What follows is part of a selection rich in actives, with near analogues and random picks from the rest. Values without a mark were called inactive.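 Rule for the calls: active = inhibition above about 30% (limit read from the data); inactive = the rest.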

Sequence of Neutrophil cytosol factor 1 (Homo sapiens) (P14598 whole entry, looked up): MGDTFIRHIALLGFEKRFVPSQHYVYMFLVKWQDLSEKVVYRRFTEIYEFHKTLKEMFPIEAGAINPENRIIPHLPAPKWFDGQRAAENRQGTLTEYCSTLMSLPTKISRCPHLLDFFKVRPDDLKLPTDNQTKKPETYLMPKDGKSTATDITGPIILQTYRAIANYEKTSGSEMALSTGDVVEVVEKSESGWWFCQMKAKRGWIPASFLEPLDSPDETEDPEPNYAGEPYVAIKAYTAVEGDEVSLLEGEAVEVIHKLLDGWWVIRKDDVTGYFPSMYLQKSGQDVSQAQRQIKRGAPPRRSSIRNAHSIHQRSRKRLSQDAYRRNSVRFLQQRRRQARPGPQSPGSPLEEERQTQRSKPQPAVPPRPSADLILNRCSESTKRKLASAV

This assay has as its target Neutrophil cytosol factor 1 (Homo sapiens) (UniProt P14598). The assay can be described thus: p47phox/p22phox peptide binding inhibitors, primary screen, biochemical, uHTS, NADPH oxidase regulatory subunit (AID 1274).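 Note: 0% = p47phox with labelled peptide and 100% = labelled peptide alone.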 Particulars: fluorescence polarization, 2 h, at 24.7 µM, active compounds read high.
With `N#C/C(=C/c1ccc(-c2ccccc2[N+](=O)[O-])o1)C(=O)NCCN1CCCCC1`, the inhibition was 2.84%.

As to `CCOC(=O)c1ccc(S(=O)(=O)N(CCO)Cc2cc3cc(OC)c(OC)cc3[nH]c2=O)cc1`, the inhibition was -9.36%.

For the molecule `CC1=NN(C(=O)c2ccccc2Br)C(O)(c2cccnc2)C1` (stereo not drawn), the inhibition is 1.24%.

`CC(C)(C)NC(=O)/C(=C/c1cccnc1)NC(=O)c1ccco1`: the inhibition was -7.92%.

For the molecule `Cc1cc(C)cc(OCC(=O)Nc2ccc(S(=O)(=O)Nc3ccccn3)cc2)c1`, the inhibition is -4.16%.

As for `COc1ccc(NC(=O)COC(=O)c2ccncc2)c(OC)c1`, the inhibition was -5.21%.

`O=C(Nn1c(-c2ccc(Cl)cc2)nc2ccccc2c1=O)c1cccnc1Cl`: the inhibition was -7.54%.

On to `COc1ccc(C2(CNC(=O)Cc3ccc(OC)c(OC)c3)CCCC2)cc1`, for which the inhibition was 10.1%.

Consider `Oc1ccc(N2CCN(C(=S)NCc3ccccc3)CC2)cc1`, for which the inhibition is -4.47%.

`O=C(COc1ccc([N+](=O)[O-])cc1Cl)Nn1cnnc1`: the inhibition is -5.37%.

For the molecule `CC(=O)NCCc1ccc(S(=O)(=O)N(C)C2CCS(=O)(=O)C2)cc1` (stereo not drawn), the inhibition is 32.2% (active).

Consider `COC(=O)CSc1nccc(-c2cccs2)n1`, for which the inhibition is 57.9% (active).

For the molecule `CN1/C(=C\C(=O)c2cccnc2Cl)C(C)(C)c2ccccc21`, the inhibition was -37.8%.

In the case of `COc1ccc(-c2ccnc(SCC(=O)N3CCOCC3)n2)cc1`, the inhibition is -7.88%.

Take `COC(=O)CN1C(=O)N/C(=C/c2ccc(OC)c(C)c2OC)C1=O`: the inhibition was 5.97%.

For `O=C(NCc1cc(C(F)(F)F)cc(C(F)(F)F)c1)C1CC(c2cccc(F)c2)=NO1` (stereo not drawn), the inhibition was -5.46%.

As to `Cc1ncn2cc(-c3ccc(Cl)cc3Cl)[nH]c(=O)c12`, the inhibition is 0.92%.

Turning to `Cc1cc(C)c2nc(-c3ccco3)cc(C(=O)O)c2c1`, the inhibition is -9.96%.

For the molecule `Cc1nn(Cc2ccccc2)c(C)c1C(=O)NCCN1C(=O)S/C(=C\c2ccc(F)cc2)C1=O`, the inhibition is 19.6%.

`CCNC(=S)N1CCC(c2nc3cc(C)c(C)cc3[nH]2)CC1`: the inhibition was -2.83%.

For the molecule `CC1=C/C(=N\OS(=O)(=O)c2ccccc2)C=CC1=O`, the inhibition was 53.2% (active).

As for `Cc1cccc2cc(CN(Cc3cccs3)C(=S)NCc3ccco3)c(=O)[nH]c12`, the inhibition was -184%.

For the molecule `Oc1ccc(N=Nc2nccs2)c(O)c1`, the inhibition is -48.9%.

For the molecule `CCOC(=O)C1CCN(c2ncnc3c2oc2ccc(Br)cc23)CC1`, the inhibition was 48.6% (active).

In the case of `Oc1oc(-c2ccccc2Br)nc1/C=N/c1ccccn1`, the inhibition was -6.08%.

`O=C(Nc1ccc(Br)cn1)C1CCN(S(=O)(=O)c2cccs2)CC1`: the inhibition is -5.24%.

In the case of `Cc1c(C(=O)OC(C)C)sc(NC(=O)c2cccnc2)c1C#N`, the inhibition is -54.3%.

As to `Cc1cc(-c2nc(C)c(-c3nnc(SCC(=O)Nc4ccccc4)n3C)s2)no1`, the inhibition was -5.21%.

As to `COCCN1C(=O)N[C@@H](CCc2ccccc2)[C@H](C(C)=O)[C@H]1C`, the inhibition was -14.3%.

For `COc1cc(C(=O)NCc2ccc3c(c2)cc(C)n3C)cc(OC)c1OC`, the inhibition was 1.37%.

With `CCN(CC)CCn1cnc2c1c(=O)n(CCOC(=O)c1cc(OC)c(OC)c(OC)c1)c(=O)n2C`, the inhibition is -17%.

For the molecule `Nc1nnnn1/N=C/c1cccs1`, the inhibition is -3.56%.

For `O=C(NCc1ccccn1)c1c(O)c2c([nH]c1=O)CCCC2`, the inhibition is -12.3%.

For `COCCOC(=O)c1sc(=S)n(CCOC)c1N`, the inhibition is 46.2% (active).

Regarding `Cc1nc2c(-c3ccc(F)cc3)c(C)nn2c(C)c1CCC(=O)N1CCN(c2ccccn2)CC1`, the inhibition was -1.7%.

For `Cc1cc(=O)[nH]c(=S)[nH]1`, the inhibition was -3.01%.

As to `Cc1ccnc(N2CCC(C(=O)NC3CCCCCC3)CC2)n1`, the inhibition was -2.85%.

With `CCc1cc(Br)ccc1NC(=O)C1CCCO1` (stereo not drawn), the inhibition is -3.52%.

Turning to `O=C(CCc1ccccc1)Nc1ncc([N+](=O)[O-])s1`, the inhibition is 41.8% (active).

With `COc1ccc(C(=O)N(Cc2ccc(N(C)C)cc2)C2CCS(=O)(=O)C2)cc1` (stereo not drawn), the inhibition was -10.9%.

For the molecule `CCN1CCN(C(c2cccnc2)c2cc(Cl)c3cccnc3c2O)CC1` (stereo not drawn), the inhibition was 38.2% (active).

As to `Cc1ccc(C)c(CSc2nc(-c3ccco3)nc3c2c(=O)n(C)c(=O)n3C)c1`, the inhibition is -1.58%.

With `CCCSc1ncccc1C(=O)O`, the inhibition is -1.29%.

Take `S=c1[nH]nc(Nc2ccccc2)s1`: the inhibition is 6.03%.

Take `COc1ccc(COCC(O)CN2CCC(C(N)=O)CC2)cc1` (stereo not drawn): the inhibition is -6.99%.

For `CN(C)C(CNC(=O)Cc1ccc([N+](=O)[O-])cc1)c1ccccc1` (stereo not drawn), the inhibition is -9.03%.

As for `O=C1/C(=C/c2cccs2)SC(=S)N1C1CCS(=O)(=O)C1` (stereo not drawn), the inhibition was 136% (active).

`CCOc1ccc(-n2c(O)c(/C=N/Nc3nnc(C)c(=O)[nH]3)c3ccccc3c2=O)cc1`: the inhibition was -44.3%.

As for `Cc1cccc(NC(=O)CSc2nnc(CCNC(=O)OC(C)(C)C)o2)c1C`, the inhibition was -4.83%.

As to `Cc1ccnc(NS(=O)(=O)c2ccc(NC(=O)c3ccc(S(=O)(=O)N(C)C)cc3)cc2)n1`, the inhibition was 93.9% (active).

For the molecule `OC(CNCC1CCCO1)Cn1c2ccc(Br)cc2c2cc(Br)ccc21` (stereo not drawn), the inhibition is 64% (active).

Regarding `CCOc1ccc2nc(C(=O)N3CCCC(C)C3)sc2c1` (stereo not drawn), the inhibition is -1.85%.

For `COc1ccc(-c2csc(-c3cccs3)n2)cc1OC`, the inhibition is -15.5%.

As to `COc1ccc(C(=O)O/N=C(\N)Cc2ccc(Cl)cc2Cl)cc1OC`, the inhibition was -5.94%.

As to `O=C(NCCCN1CCCCCC1)c1ccc(N2CCCC2=O)cc1`, the inhibition was 31.1% (active).

Turning to `COc1ccc(Cl)cc1C(=O)NCc1cn(C)nc1C`, the inhibition is -8.12%.

`CCN1CCN(CCNC(=O)c2ccc(/C=C3/Sc4ccccc4N(Cc4cccc(C)c4)C3=O)cc2)CC1`: the inhibition is 102% (active).

Regarding `Cc1cccc(N2CC(C)Cn3c2nc2c3c(=O)n(CC(=O)OCc3ccccc3)c(=O)n2C)c1` (stereo not drawn), the inhibition is -39.9%.

`Oc1ccc2ccccc2c1N=Nc1nccs1`: the inhibition was 59.9% (active).

`CCNc1ccc(C(=O)OCC(=O)N2c3ccccc3NC(=O)C2(C)C)cc1[N+](=O)[O-]`: the inhibition is -6.42%.

Regarding `Cc1ccc2nc(-c3cccc(Br)c3)cc(C(=O)Nn3cnnc3)c2c1`, the inhibition is -7.35%.

For `CCOC(=O)c1sc(=S)n(-c2cccc(OC)c2)c1N`, the inhibition was -12.7%.

In the case of `Cc1ccc(S(=O)(=O)NCC(C)NS(C)(=O)=O)cc1` (stereo not drawn), the inhibition was 4.29%.

For the origin of these results see PubChem BioAssay AID1274 (Emory University Molecular Libraries Screening Center, 2008).
